Shown are actives, neighbours in structure and some others; about 13% of the full set was active somewhere.
USP17 inh: blocks human USP17 ubiquitin-rhodamine cleavage; purified USP17, Ub-rhodamine cleavage fluorescence, 3 h; AID 1645855; hit rate 6.5% among 47,000; inhibition, % at 50 µM; A8MUK1
USP28 inh: inhibitors of human USP28 deubiquitinase; inhibition, % at 25 µM; purified USP28, Ub-rhodamine cleavage fluorescence, 30 min; Q96RU2; hit rate 3% among 47,000
USP10 inh: blocks human USP10 ubiquitin-rhodamine cleavage. AID 1645856. purified USP10, Ub-rhodamine fluorescence, 60 min. Q14694. inhibition, % at 20 µM. hit rate 1.1% among 47,000
USP30 block: human USP30 deubiquitinase inhibition; Q70CQ3; purified USP30, Ub-rhodamine cleavage fluorescence; inhibition, % at 25 µM; hit rate 5.3% among 47,000
Target sequence (Q70CQ3 whole entry, looked up): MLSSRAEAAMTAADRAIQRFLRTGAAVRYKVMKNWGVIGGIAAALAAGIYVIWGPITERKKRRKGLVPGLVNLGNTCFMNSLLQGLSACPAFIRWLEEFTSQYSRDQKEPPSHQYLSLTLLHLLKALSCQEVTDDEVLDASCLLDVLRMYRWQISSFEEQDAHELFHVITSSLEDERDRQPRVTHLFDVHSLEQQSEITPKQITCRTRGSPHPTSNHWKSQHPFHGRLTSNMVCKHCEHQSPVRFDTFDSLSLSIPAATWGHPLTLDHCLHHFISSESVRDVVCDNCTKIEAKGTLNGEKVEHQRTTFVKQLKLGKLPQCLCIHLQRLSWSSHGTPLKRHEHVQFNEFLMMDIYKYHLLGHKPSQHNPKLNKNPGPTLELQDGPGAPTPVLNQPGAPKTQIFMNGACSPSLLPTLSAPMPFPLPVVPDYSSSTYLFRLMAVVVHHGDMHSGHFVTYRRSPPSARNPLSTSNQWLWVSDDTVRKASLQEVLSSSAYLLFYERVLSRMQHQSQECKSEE
USP7 block: blocks human USP7 ubiquitin-rhodamine cleavage | Q93009 | purified USP7, Ub-rhodamine cleavage fluorescence | inhibition, % at 20 µM | hit rate 0.3% among 47,000 | AID 1645854
USP8 inh: inhibitors of human USP8 deubiquitinase; hit rate 4.2% among 47,000; inhibition, % at 20 µM; purified USP8, Ub-rhodamine cleavage fluorescence, 30 min; AID 1645853
* = called active by the depositor; / = no result shown. Rule as the data show it: active = inhibition above about 30%; inactive = the rest.

SMILES	USP17 inh	USP28 inh	USP10 inh	USP30 block	USP7 block	USP8 inh
O=C(COc1ccc(-n2cnnn2)cc1)Nc1ccc(F)c(Cl)c1	42*	17	5	28	0	17
CS(=O)(=O)n1nc(-c2cccnc2)nc1NCc1cccc(Cl)c1	-3	5	1	17	-42	1
CC(=O)Nc1ccc(NC(=O)c2ccc3c(c2)CC(c2ccccc2)OC3=O)cc1 (centres undefined)	21	0	22	22	4	34*
CC(Oc1ccc(Cl)cc1)C(=O)OCC(=O)Nc1ccc2[nH]c(=O)[nH]c2c1 (centres undefined)	23	6	-5	-17	-4	-75
CC1(C)CC(=O)C2=C(C1)Nc1ccccc1N(Cc1ccccc1)C2c1ccccc1Cl (centres undefined)	28	-4	0	1	1	-6
Cc1nnc(-c2nnc(NCc3ccc(Cl)cc3)c3ccccc23)o1	52*	13	-3	37*	1	13
CCc1ccc(NC(=O)CSc2[nH]c(=O)c(C(=O)O)cc2C#N)cc1	42*	48*	-2	20	1	54*
CCc1ccc(NC(=O)CSC2=NC3(CCCC3)Nc3ccccc32)cc1	4	-14	-5	-52	-1	0
Cc1ccc2cccc(OCc3nnc(SCC(=O)c4ccc(Cl)cc4)n3C)c2n1	61*	6	13	39*	8	33*
O=C(Nc1c2c(nn1-c1ccc(F)cc1)CS(=O)(=O)C2)C1CCCCC1	7	6	1	9	-89	3
CNc1nc(C)nc2c1oc1ccccc12	13	/	2	/	6	-1
O=C(Cn1c(=O)n(Cc2ccc(C(=O)NCc3ccco3)cc2)c(=O)c2ccccc21)Nc1ccc2c(c1)OCCO2	81*	58*	41*	48*	-9	74*
CC1CCCN(C(=O)c2nnc(-c3ccc(S(=O)(=O)N(C)C)cc3)o2)C1 (centres undefined)	-15	-7	-2	0	-1	-9
Cc1cc(C)cc(-n2c(C)cc(C(=O)C(=O)NCc3ccccc3)c2C)c1	-7	5	8	-2	6	-86
Cc1nn(C)c(NC(=O)Nc2ccccc2F)c1C1=CCCCC1	24	5	-1	34*	-5	2
O=c1cc(C2CCN(Cc3ccccc3F)CC2)nc(-c2cccnc2)[nH]1	11	0	-1	13	9	8
CC1CCCN(CCCNC(=O)c2ccc(N3CCc4ccccc43)s2)C1 (centres undefined)	3	58*	-1	24	4	-16
COc1ccccc1-c1nc(NC(=O)C2CC(=O)N(C(C)C)C2)n[nH]1 (centres undefined)	-7	-6	0	-1	1	-1
Cc1nc(-c2ccc(C)c(S(=O)(=O)NC(C)C(=O)Nc3ccc(C)c(F)c3)c2)no1 (centres undefined)	3	24	19	36*	0	11
COc1ccc(N(CC(=O)NC2CCCCC2)C(=O)c2ccc(-c3ccccc3)[nH]2)cc1OC	78*	-8	25	-11	4	3
Cn1c(=O)c2ccc(C3CCN(C(=O)c4ccc(F)cc4)C3)nc2n(C)c1=O (centres undefined)	-4	1	0	14	1	8
CCCc1noc(-c2ccc(-n3ncc(C(=O)N4CCCCC4)c3C)nc2)n1	20	29	1	38*	0	5
Cn1c(O)c(C2=Nc3ccccc3SC(c3ccc(Cl)cc3)C2)c(=O)n(C)c1=O (centres undefined)	19	0	-5	9	1	5
O=C(c1ccccc1)N1CCCC1c1cccc(Cc2ccccc2)n1 (centres undefined)	4	8	2	18	2	0
Cc1ccc(NC(=O)c2cc(C(C)C)on2)cc1C	17	42*	2	15	-5	6
CC1CCN(C(=O)c2cnc3ccccc3c2S(=O)(=O)c2ccc(Cl)cc2)CC1	19	20	8	38*	-78	5
Cc1ccc(S(=O)(=O)N(C)C)cc1NC(=O)Cc1ccc(Cl)c(Cl)c1	14	93*	5	25	-13	5
O=C(Cn1cc(C(=O)c2ccccc2)c(=O)c2cc3c(cc21)OCCO3)Nc1ccc2c(c1)OCO2	-1	5	9	-30	-1	16
Cc1ccc(NC(=O)Cn2nc3cnc4ccccc4n3c2=O)cc1	-92	-60	-4	-160	0	0
c1ccc(-c2nnc3ccc(SCc4ccccn4)nn23)cc1	0	31*	5	24	2	-133

Compound activity as filed in PubChem.
